Reference: PubChem BioAssay AID743060 (The Scripps Research Institute Molecular Screening Center, 2013)

assay: T. brucei methionyl-tRNA synthetase enzyme inhibition – biochemical, radioactivity, round 1, late-stage follow-up (AID 743060); details: purified enzyme, radiolabel aminoacylation, scintillation, 2 h; at 1 µM; stronger effect = higher value

SMILES | inhibition [%]
CC(C)(C)[C@H]1C=C(C(=O)NCc2nc3ccccc3[nH]2)O[C@@H](OCc2ccc(CO)cc2)C1 | 21.6
COc1cccc(NC(=O)C2CC(=O)n3c(nc4ccccc43)N2)c1 (centres undefined) | 5.53
O=C(NCc1nc2ccccc2[nH]1)C1=C[C@H](c2ccc(Br)cc2)C[C@H](OCc2ccc(CO)cc2)O1 | 50.3
Cc1[nH]c2ccc(Br)cc2c(=O)c1CN1CCCCCC1 | 19.4
O=C1CC(N(CCc2ccccc2)C(=S)Nc2ccccc2)C(=O)N1c1ccc(Br)cc1 (centres undefined) | 84.2
CC(C)c1nc2ccc(C(=O)N(C)CCc3nc4ccc(F)cc4[nH]3)cc2o1 | -1.99
CN(CC(=O)Nc1ccc(Cl)cc1)C(=O)c1ccc(-n2cncn2)c([N+](=O)[O-])c1 | 38
O=C(NCc1nc2ccccc2[nH]1)C1=C[C@@H](c2ccc(Br)cc2)C[C@@H](OCc2ccc(CO)cc2)O1 | 62.1
O=C(C[C@H]1C(=O)N(Cc2ccccc2)C[C@@H]1c1ccc(Br)cc1)Nc1ccc(Br)cc1 | 55.7
Cc1cccc(NC(=O)C2CC(=O)n3c(nc4ccccc43)N2)c1 (centres undefined) | 3
O=C(NCc1nc2ccccc2[nH]1)C1=C[C@H](C2CC2)C[C@H](OCc2ccc(CO)cc2)O1 | -3.3
COc1ccccc1NC(=O)CSc1nnc2c(n1)[nH]c1ccc(C)cc12 | 19.1
Cc1cccc2[nH]c(CCN(C)C(=O)c3cccc(C4CCNC4)c3)nc12 (centres undefined) | -7.8
CC(=O)N(CCc1ccccc1)C1CC(=O)N(c2ccc(Cl)cc2)C1=O (centres undefined) | -16.2
O=C(NCc1nc2ccccc2[nH]1)C1=C[C@@H](c2ccc3c(c2)OCO3)C[C@@H](OCCCCO)O1 | 50.4
O=C(Cn1cc(C(=O)c2ccccc2)c2ccccc21)Nc1cccc(C(F)(F)F)c1 | 22
COc1cccc(NC(=O)CSc2nnc3c(n2)[nH]c2ccc(C)cc23)c1 | 97.7

SMILES | inhibition [%]
O=C(NCCc1nc2ccccc2[nH]1)c1ccc(Cl)c(Cl)c1 | 74.6
O=C(Cn1cc(C(=O)C(=O)N2CCOCC2)c2ccccc21)NCC1CCCO1 (centres undefined) | -3.8
O=C1[C@@H]2Cc3c([nH]c4ccccc34)C(c3cccc([N+](=O)[O-])c3)N2C(=O)CN1CCCO (some centres undefined) | 63.2
CNC(=S)N(CCc1ccccc1)C1CC(=O)N(c2ccc(Br)cc2)C1=O (centres undefined) | 96.6
O=C1CC(SCc2nc3ccccc3[nH]2)C(=O)N1c1cccc(Cl)c1 (centres undefined) | 19.7
CCN(CC)C(=O)C(=O)c1cn(CC(=O)N2CCCc3ccccc32)c2ccccc12 | -9.56
COc1ccc2[nH]c3nc(SCC(=O)Nc4ccc5c(c4)OCO5)nnc3c2c1 | 63.4
CC(C)OCCCN1CC(=O)N2C(c3cccc([N+](=O)[O-])c3)c3[nH]c4ccccc4c3C[C@H]2C1=O (some centres undefined) | 50
Oc1c(Cl)cc(Cl)cc1CNc1nc2ccccc2[nH]1 | 88.3
O=C(NNC(=O)c1ccc(-n2cncn2)c([N+](=O)[O-])c1)c1ccc(Cl)cc1 | 7.36
Cc1ccc2[nH]c3nc(SCC(=O)Nc4ccc(C(F)(F)F)cc4)nnc3c2c1 | 21.3
CCN(C(=O)Cn1cc(C(=O)C(=O)N2CCOCC2)c2ccccc21)c1ccccc1 | -19.2
CC(CC(=O)Nc1cccc(Br)c1)=NNC(=O)c1ccc(O)cc1O | 36.5
CCCCn1c(CCNC(=O)c2ccc(F)cc2)nc2ccccc21 | 4.87
COc1ccc(NC(=O)C2CC(=O)n3c(nc4ccccc43)N2)cc1 (centres undefined) | -18.5
CC(=O)c1c[nH]c(C(=O)NCc2cccc(C(F)(F)F)c2)c1 | 44.6
O=C(NCCc1nc2ccccc2[nH]1)c1ccc(Cl)c([N+](=O)[O-])c1 | 89.8
